Screening results from PubChem.
TDP1 cell noCPT = qHTS for Inhibitors of human tyrosyl-DNA phosphodiesterase 1 (TDP1): qHTS in cells in absence of CPT; 420,000 tested, 15% active; Potency, µM (top dose mostly 46.2 µM), hits mostly inhibitors; AID 686978, 2013; DT40 Tdp1-/- hTDP1 cells, no CPT, ATP luminescence, 48 h; note: nearly all actives have a fitted effect of over 55% in size
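Compound effects on proliferation are scored in DT40 Tdp1-/-;hTDP1 cells in the absence of CPT. ATP levels (CellTiter-Glo luminescence) are recorded after a ≥48 hr, 37 °C incubation.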
HT1080-NT tox = kills 2HG-producing HT-1080-NT fibrosarcoma cells. 360,000 tested, 1.6% active. HT-1080-NT fibrosarcoma viability, CellTiter-Glo ATP luminescence, 48 h. Potency, µM (highest dose often 46.1 µM), hits mostly cytotoxic;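 note: NT is the 2HG producing partner of a matched IDH1 knockdown line; nearly all actives have a fitted effect of over 55% in size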
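HT-1080-NT; 750 cells/well; 5% FBS RPMI; 48 h compound, 37 degrees C; CellTiter-Glo luminescence; curve fitting and curve-class assignment.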
TDP1 cell CPT = growth inhibition of DT40 Tdp1-/-;hTDP1 cells with camptothecin (screen for TDP1 inhibitors). chicken DT40 Tdp1-/-;hTDP1 cells + 20 nM CPT, ATP luminescence, 48 h. Potency, µM (highest dose often 46.2 µM), actives largely listed as inhibitors. 420,000 tested, 12% active; note: nearly all actives have a fitted effect of over 55% in size
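Chicken DT40 Tdp1-/- cells stably complemented with human TDP1 were seeded at 400 cells/well in medium containing 20 nM camptothecin, exposed to pin-transferred compounds, and grown at 37 °C for at least 48 hr. Viability was read as ATP luminescence.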
IL-1B inflam inh = inhibitors of inflammasome signaling (IL-1 beta secretion). THP-1 LPS/ATP IL-1B secretion, AlphaLISA, 16 h; stronger effect = lower value. activity change, % at 57.5 µM. 360,000 tested, 4.7% active; in the data active = activity change below about -50%; inconclusive = mostly about -30% to -49%
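THP-1 cells pretreated 1 hr with compounds (up to 57.5 uM final), then stimulated with LPS (250 ng/mL final) plus ATP (1.25 mM final); secreted IL-1B measured by AlphaLISA after 16 hr, decreased signal indicating inhibition.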
HT1080 IDH1KD tx = HT-1080 IDH1 knockdown cell toxicity (counter line). AID 686971. Potency, µM (titrated, usually from 46.1 µM), hits mostly cytotoxic. HT-1080 IDH1 knockdown viability, ATP luminescence, 48 h. 360,000 tested, 2% active
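Luminescent ATP read-out (CellTiter-Glo, 10 min at room temperature) after 48 h compound exposure at 37 °C gave viability of IDH1-knockdown HT-1080 cells. Activity was normalised to DMSO and cell-free wells, then fitted as concentration-response curves.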
Each line names hits and unclear results; the compound was inactive in the other large screens. Compounds with a hit are over-represented: about 19% of the library has one in this group of screens. Unless noted, calls come from the whole dose curve; as a rule, active = well fitted curve in the direction sought with a large enough effect; inconclusive = small, poorly fitted or top-dose-only effect, or another doubt; inactive = no such curve, though single readings can be large; an effect the other way counts as inactive or inconclusive.

COc1ccc(NC(=O)CCC(=O)c2cccs2)cc1Cl	none
CCOc1ccc2ccccc2c1/C=N/NC(=O)c1cc(C)[nH]n1	IL-1B inflam inh inconclusive
COCOCCn1cc(CN2CCS(=O)(=O)N(Cc3ccc(-c4ccncc4)cc3)C(CC(C)C)C2=O)nn1 (centres undefined)	TDP1 cell noCPT inconclusive, TDP1 cell CPT 23.1µM
O=C(NCc1ccccc1)C1=C[C@@H](c2ccc(Br)cc2)C[C@@H](OCCCCO)O1	TDP1 cell noCPT inconclusive, TDP1 cell CPT inconclusive
O=C(C(Cc1ccccc1)N1C(=O)c2ccccc2C1=O)N1CCc2ccccc21 (centres undefined)	none
Cc1cc(C(=O)N2CCCC(C(=O)c3ccc(Oc4ccccc4)cc3)C2)n[nH]1 (centres undefined)	TDP1 cell noCPT 13µM, TDP1 cell CPT 21µM, IL-1B inflam inh inconclusive
O=C(Cn1cc(C(=O)c2cccs2)c2ccccc21)Nc1ccc(Br)cc1	TDP1 cell noCPT 5.8µM, TDP1 cell CPT inconclusive (no result: HT1080-NT tox, IL-1B inflam inh, HT1080 IDH1KD tx)
Fc1ccc(-c2nc3c4ccccc4ccn3c2Cc2ccccc2)cc1	TDP1 cell noCPT inconclusive
O=c1c(CCc2ccccc2)nc2cnc(N3CCNCC3)nc2n1-c1ccccc1	none (no result: HT1080-NT tox, IL-1B inflam inh, HT1080 IDH1KD tx)
COc1ccc(NC(=O)CN(C)C(=O)c2ccccc2OCC(=O)Nc2cccc(C(F)(F)F)c2)cc1	TDP1 cell noCPT inconclusive, TDP1 cell CPT inconclusive
O=C(Cn1cc(C(=O)c2ccco2)c2ccccc21)NC1CC1	none
COc1ccc(-c2nc3cc(NC(=O)c4ccc(C)cc4)ccc3o2)cc1Cl	TDP1 cell noCPT inconclusive, TDP1 cell CPT 21µM (no result: HT1080-NT tox, IL-1B inflam inh, HT1080 IDH1KD tx)
COc1cc(CNn2cn[nH]c2=S)cc(Cl)c1OCc1ccccc1	HT1080-NT tox inconclusive, HT1080 IDH1KD tx inconclusive
CN[C@@H](C)C(=O)NC[C@H]1O[C@@H](n2cnc3c(N)ncnc32)[C@H](O)[C@@H]1O	none
COC(=O)c1cn(CC(=O)Nc2ccc(F)cc2)c2ccccc12	TDP1 cell noCPT inconclusive
CCOC(=O)C(C)Sc1nnc(-c2c[nH]c3ccccc23)n1C (centres undefined)	TDP1 cell noCPT inconclusive, TDP1 cell CPT inconclusive, IL-1B inflam inh inconclusive
O=C(NCCCN1CCOCC1)C(=O)N/N=C/c1ccccc1O	TDP1 cell noCPT inconclusive, TDP1 cell CPT inconclusive
O=C(CSc1nc2ccccc2nc1Cc1ccc(Cl)cc1)N1CCCCC1	TDP1 cell noCPT 16.4µM, TDP1 cell CPT inconclusive (no result: HT1080-NT tox, IL-1B inflam inh, HT1080 IDH1KD tx)
O=C1NC2(CCC3(CC2)OCCO3)NN1c1ccccc1	HT1080-NT tox 6.5µM, HT1080 IDH1KD tx 7.3µM
O=C(c1cnc2n(c1=O)CCS2)N1CCN(C(c2ccccc2)c2ccc(Cl)cc2)CC1 (centres undefined)	TDP1 cell noCPT 21µM, TDP1 cell CPT 12µM
COCOCCn1cc(CN2CCS(=O)(=O)N(Cc3ccc(-c4ccccc4)cc3)C(C(C)C)C2=O)nn1 (centres undefined)	TDP1 cell noCPT 23.1µM, TDP1 cell CPT inconclusive
COc1ccc(Br)cc1[C@H]1[C@@H]2C=CCC[C@@]2(C)C(=O)N1Cc1ccccc1	TDP1 cell noCPT inconclusive, HT1080-NT tox inconclusive, TDP1 cell CPT inconclusive, HT1080 IDH1KD tx inconclusive
COC/C=C/C1=CC(=O)C[C@H](c2ccc3c(c2)OCO3)C1	TDP1 cell noCPT 18µM, TDP1 cell CPT inconclusive, IL-1B inflam inh -96
Cc1c(Cl)cccc1NC(=O)c1cnc2sc(N3CCOCC3)nn2c1=O	TDP1 cell noCPT inconclusive (no result: HT1080-NT tox, IL-1B inflam inh, HT1080 IDH1KD tx)
Cc1ccc(CNC(=O)CN(C)C2=NS(=O)(=O)c3ccccc32)cc1	TDP1 cell noCPT 9.2µM, TDP1 cell CPT 13µM
O=C(Nc1ccc(NC(=O)c2ccccc2F)cc1)c1cccs1	TDP1 cell noCPT inconclusive
CC(=O)c1nc(N2CCN(S(=O)(=O)c3ccc(C)cc3)CC2)c2ccccc2n1	TDP1 cell noCPT inconclusive, TDP1 cell CPT inconclusive (no result: IL-1B inflam inh)
Cc1cc(C(=O)N2CCCC(N3CCN(c4cccc(C(F)(F)F)c4)CC3)C2)c(C)o1 (centres undefined)	TDP1 cell noCPT 12µM, TDP1 cell CPT 16µM, IL-1B inflam inh inconclusive
Cc1cc(/C=C(\C#N)C(=O)NCc2ccco2)c(C)n1-c1cccnc1	TDP1 cell noCPT inconclusive
COC(=O)C1=C(C)N(CCCCCC(=O)O)C(=O)NC1c1ccccc1 (centres undefined)	none
O=C(NCc1ccncc1)C1CCCN(S(=O)(=O)c2cc(Cl)ccc2Cl)C1 (centres undefined)	TDP1 cell noCPT 16µM, TDP1 cell CPT inconclusive
Cc1ccc2nc(SC(C)C(=O)Nc3cccc([N+](=O)[O-])c3)[nH]c2c1 (centres undefined)	TDP1 cell noCPT inconclusive, TDP1 cell CPT inconclusive, IL-1B inflam inh -73
Cc1ccc(O)c(NC(=O)c2cccc(NC(=O)c3ccco3)c2)c1	TDP1 cell noCPT 23.1µM, TDP1 cell CPT inconclusive
CCc1ccc(S(=O)(=O)NCc2cn3ccccc3n2)s1	TDP1 cell noCPT inconclusive, TDP1 cell CPT inconclusive
CCOc1ccc(N=C(NN)c2ccc3ccccc3n2)cc1	TDP1 cell noCPT inconclusive, TDP1 cell CPT inconclusive
COc1cccc(C(=O)NCCS(=O)(=O)N2CCC(C)CC2)c1	none
CC(Oc1cccc(Cl)c1)C(=O)Nc1ccccc1N1CCCCC1 (centres undefined)	none
COc1ccc(NC(=O)CN(C)CC(=O)Nc2ccc(C)c(S(=O)(=O)N3CCCCC3)c2)cc1	TDP1 cell noCPT inconclusive, TDP1 cell CPT inconclusive, IL-1B inflam inh inconclusive
O=C(Nc1ccc(NC(=O)c2ccc(Cl)cc2Cl)cc1)c1cccs1	HT1080-NT tox inconclusive, HT1080 IDH1KD tx inconclusive
O=CNc1cc(-c2cccc(F)c2)cn2c(-c3ccc(F)c(Cl)c3)cnc12	TDP1 cell noCPT 12µM, TDP1 cell CPT 23µM, HT1080 IDH1KD tx inconclusive
O=C(c1ccc(F)cc1F)N1CCCN(c2nc(-c3ccccc3)ns2)CC1	TDP1 cell noCPT inconclusive, TDP1 cell CPT inconclusive
O=C(O)C[C@H]1c2ccccc2S(=O)(=O)N1c1ccccc1	TDP1 cell CPT inconclusive
CCCC(=O)Nc1nc(-c2ccc(Cl)s2)cs1	TDP1 cell noCPT 5.8µM, TDP1 cell CPT 16.4µM
COC(=O)[C@@]12C[C@@H](CC(=O)NCC3CCCCC3)C(=O)N(Cc3cccc4ccccc34)C1=CCC(C)(C)C2	TDP1 cell noCPT 16µM, TDP1 cell CPT 21µM
COc1cccc(Cn2c(=O)c(-c3cn(C)c4ccccc34)nc3cnc(N4CCNCC4)nc32)c1	TDP1 cell noCPT 20.6µM, TDP1 cell CPT 7.31µM (no result: HT1080-NT tox, IL-1B inflam inh, HT1080 IDH1KD tx)
CCOC1=C2CN(S(=O)(=O)c3ccc(C)cc3)C(c3ccc(CC)cc3)CC2N(S(=O)(=O)c2ccc(C)cc2)C(c2ccc(CC)cc2)C1 (centres undefined)	TDP1 cell noCPT 2.1µM, TDP1 cell CPT 3.7µM
